PubChem BioAssay (NCI)
Compounds without any hit were thinned out: in the full panel of roughly 83,000, 20% have a hit.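 Assay: single dose, 48 h. Readout: percent growth (0 = no net growth; negative = cell death). Active: <10.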 Unmarked numbers belong to inactive results. Calls of active or inactive are those of the source.

Experiments:
Experiment in all cases: NCI-60 one-dose screen, 48 h (100 = growth as untreated, 0 = no growth, -100 = all killed)
Details in all cases: 10 µM unless noted
T-47D breast = test system: T-47D breast
BT-549 breast = test system: BT-549 breast
MDA-MB-435 melanoma = test system: MDA-MB-435 melanoma
MCF7 breast = test system: MCF7 breast
HCT-116 colon = test system: HCT-116 colon
HCC-2998 colon = test system: HCC-2998 colon
KM12 colon = test system: KM12 colon
SW-620 colon = test system: SW-620 colon

Row | SMILES | growth (T-47D breast) | growth (BT-549 breast) | growth (MDA-MB-435 melanoma) | growth (MCF7 breast) | growth (HCT-116 colon) | growth (HCC-2998 colon) | growth (KM12 colon) | growth (SW-620 colon)
1 | CCOc1ccc(N(C)c2ccc(/C=C/C3=[N+](C)c4ccccc4C3(C)C)cc2)cc1 | 23.2% | 3.12% (active) | -51% (active) | 10.1% | -45.6% (active) | 11.4% | -93% (active) | –
2 | C[C@]12C=CC(=O)C=C1[C@@H](F)C[C@@H]1[C@@H]2[C@@H](O)C[C@@]2(C)[C@H]1CC[C@]2(O)C(=O)CO | 99.4% | 78.5% | 103% | 87.4% | 105% | 105% | 100% | –
3 | CC(=O)Nc1ccc(CC#N)cc1Br | 94.4% | 109% | 104% | 96.7% | 96.8% | 96.7% | 107% | –
4 | COc1cc(-c2cc3cnccc3c3nc(N)c4ccncc4c23)cc(OC)c1OC | 37.5% | 42.2% | 4.6% (active) | – | 35.1% | 70.1% | 48.1% | 46.8%
5 | CCN(CCO)CCNc1ccc(C)c2sc3cc(OC)ccc3c(=O)c12 | 90.1% | 88.7% | 86.2% | 52.6% | 20.5% | 64.5% | 69.2% | –
6 | COc1ccccc1CNCCCN1C(=O)c2ccc3c4c(ccc(c24)C1=O)C(=O)N(CCCNCc1ccccc1OC)C3=O | -22.9% (active) | -71.6% (active) | -79.3% (active) | -63.9% (active) | -60.5% (active) | -94.7% (active) | -79% (active) | –
7 | CCCCCCCCCCCCCCCCCC1=NCCN1CCNC(C)=O | 85.8% | 99.1% | 103% | 79.2% | 69.1% | 92.3% | 73.4% | –
8 | Cc1cc2c(-c3nc4ccccc4n3C)c(O)c(O)cc2c(O)c1-c1c(C)cc2c(-c3nc4ccccc4n3C)c(O)c(O)cc2c1O | 19.3% | 20% | 34.2% | – | 7.37% (active) | 66.5% | 24.7% | 54.3%
9 | CCn1cnc(C[C@H](NC(=O)[C@@H](NC(=O)Nc2cc(C(F)(F)F)cc(C(F)(F)F)c2)C(C)(C)C)C(=O)OC)c1 | -58% [100 µM] (active) | -86.2% [100 µM] (active) | -90.7% [100 µM] (active) | -62% [100 µM] (active) | -81% [100 µM] (active) | -89.3% [100 µM] (active) | – | –
10 | Cc1ccc(C(=O)NN)cc1 | 109% | 98.8% | 109% | 99.7% | 100% | 99.5% | – | –
11 | O=C1C(Br)=CC2C1C1C3CCC3C2(Br)C12OCCO2 (stereo not given) | 3.72% (active) | 45.6% | 23.7% | 2.12% (active) | 16.1% | 74.8% | 44.9% | –
12 | CCCCCCNc1nc(N2CCOCC2)c2[nH]c(NCCCCCC)nc2n1 | -70.4% (active) | -81.4% (active) | -58.6% (active) | -88.4% (active) | -100% (active) | -100% (active) | -89.9% (active) | –
13 | COc1ccc(Cn2cc3c(c2-c2ccccc2)CCc2cnoc2-3)cc1OC | 28.3% | 45.8% | -33.9% (active) | – | 22.8% | 37.4% | 29.2% | 25.2%
14 | COc1ccc(-c2nnc(SCC(=O)Nc3ccc(C(=O)/C=C/c4cc(OC)c(OC)c(OC)c4)cc3)n2-c2ccccc2)cc1OC | -43.3% [100 µM] (active) | -94.7% [100 µM] (active) | -16.1% [100 µM] (active) | 1.19% [100 µM] (active) | -84.5% [100 µM] (active) | 8.22% [100 µM] (active) | – | –
15 | N#CCCCCCCCCCCC#N | 96.2% | 102% | 91.9% | 104% | 105% | 95% | 111% | –
16 | OCCN1CCN(CC/C=C2/c3ccccc3Sc3ccc(C(F)(F)F)cc32)CC1 | 62.5% | 75.2% | 35.2% | 56.6% | 41.5% | 21.4% | 63.4% | –
17 | COC1=CC(c2ccc[nH]2)=N/C1=C\c1[nH]c(C)c(C(=O)CCCCC(=O)NC(C)(C)C)c1C | 40.1% | -11.2% (active) | 7.73% (active) | -15.1% (active) | – | 30.5% | 20.5% | –
